High-throughput results from PubChem.
FadD28 binding: inhibitors of FadD28 bisubstrate probe binding, primary screen, biochemical, fluorescence polarization, single point. hit rate 0.22% among 360,000. Mycobacterium tuberculosis FadD28 fatty-acid-AMP ligase. inhibition, % at 12.5 µM. AID 588549, 2011; in the data active = inhibition above about 8.5%, passing the limit was not always enough
PrP UTR inh: inhibition of PrP 5' UTR reporter expression. cell-based PrP 5' UTR mRNA reporter, plate reader. hit rate 0.35% among 340,000. inhibition, % (concentration not given with the values); in the data active = inhibition above about 52%; note: 0 = median of the neutral control wells
Yp Topo-I inh: Yersinia pestis topoisomerase I inhibitors, primary screen, biochemical, cleavage product accumulation, plate reader, single point | Y. pestis Topo-I cleavage product accumulation | activity, % at 10 µM | DNA topoisomerase I (Yersinia pestis CO92) | hit rate 0.064% among 360,000 | AID 504884, 2011; in the data active = activity above about 50%, passing the limit was not always enough
BioA inh: M. tuberculosis BioA enzyme inhibitors, primary screen, biochemical, plate reader, single point, HTS | 7,8-diaminopelargonic acid synthase BioA (Mycobacterium tuberculosis) | purified M. tuberculosis BioA enzyme | inhibition, % at 9.99 µM | hit rate 0.096% among 360,000; in the data active = inhibition above about 40%
PfHsp40 yeast: rescue of yeast from PfHsp40 toxicity, primary screen, S. cerevisiae, ATP luminescence; S. cerevisiae expressing PfHsp40, growth rescue; AID 504582, 2011; growth rescue, % at 12.5 µM; hit rate 0.68% among 340,000; in the data active = growth rescue above about 28%, passing the limit was not always enough;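 note: yeast W303a lacking pdr1 and pdr3 grown in galactose medium; growth measured after three days at 30 °C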
An asterisk follows results filed as active; ? = inconclusive; . = no result given; ! = a repeat was not active. In the library only some 1.1% were active in any assay of this set; here they are far more common.

SMILES	FadD28 binding	PrP UTR inh	Yp Topo-I inh	BioA inh	PfHsp40 yeast
Cc1cccc(OCC(=O)Nc2ccccc2N2CCCC2)c1C	-1	5	-7	-1	2
COc1c(C(CC(C)C)OC(C)=O)ccc2c1C(=O)OCc1cc(C)cc(O)c1O2 (configuration not stated)	-1	-7	28	-1	161*
COc1ccc(S(=O)(=O)N(C)C[C@@H]2OCCCC[C@@H](C)Oc3ccc(NS(=O)(=O)c4cn(C)cn4)cc3C(=O)N([C@H](C)CO)C[C@@H]2C)cc1	.	.	.	0	.
Cc1ccc(CN(C)C(=O)c2cc(COc3cccc(C(F)(F)F)c3)on2)o1	-1	-5	?	0	6
CCCCC(c1nnnn1Cc1ccco1)N1CCN(c2nc3ccccc3s2)CC1 (configuration not stated)	-6	-14	47	3	27*
Nc1nn2cc(-c3ccc(Br)cc3)nc2c2ccccc12	-3	-83	2	4	91*
CCCNC(=O)N1[C@@H]2CN(C(=O)Nc3ccccc3)c3ccccc3[C@@H]2[C@@H]1CO	.	.	.	-1	.
CCNC(=O)Nc1ccc2c(c1)C(=O)N(C)[C@H]1CC[C@@H](CC(=O)NC3CCCCC3)O[C@H]1CO2	.	.	.	-3	.
Cc1ccc(S(=O)(=O)N[C@@H]2CC[C@@H](CCNC(=O)Cc3ccccn3)O[C@@H]2CO)cc1	.	.	.	-2	.
COc1ccc(C(=O)NC(=S)NNC(=O)c2ccccc2C)cc1	-2	-17	3	0	105*
CCOc1ccccc1NC(=O)CC1Nc2cc(C)c(C)cc2NC1=O (configuration not stated)	-1	-15	10	0	49*
O=C(NCc1ccc(OC(F)(F)F)cc1)C1CC(c2ccccc2C(F)(F)F)=NO1 (configuration not stated)	-4	-23	9	0	38*
Cc1ccc(-c2nc(Nc3cccc(O)c3)c3ccccc3n2)cc1	-12	-13	-30	0	30*
COc1ccccc1C#Cc1cnc2c(c1)C(=O)N([C@@H](C)CO)C[C@H](C)[C@@H](CN(C)S(=O)(=O)c1cn(C)cn1)O2	.	.	.	0	.
C[C@@H]1CN([C@@H](C)CO)C(=O)c2cccc(NC(=O)Nc3ccc4c(c3)OCO4)c2O[C@@H]1CN(C)C(=O)NC1CCCCC1	.	.	.	0	.
Cc1cn2c(N)c(C=C3C=C(Cl)C(=O)C(Cl)=C3)c(=O)nc2s1	15*	-34	5	.	0
Cc1cccc(NC(=O)CN2C(=O)N/C(=C/c3cc(C)n(-c4ccncc4)c3C)C2=O)c1	11*	-30	5	0	-1
COC(C(=O)NNS(=O)(=O)c1ccccc1[N+](=O)[O-])c1ccccc1 (configuration not stated)	-1	-14	7	-1	0
O=C(O)c1cccc(NC(=S)N/N=C/c2ccccc2OCc2ccc(Br)cc2)c1	-19	-22	7	.	0
CCCC#Cc1ccc2c(c1)O[C@H](CN(C)C(=O)C1CCC1)[C@H](C)CN([C@H](C)CO)S2(=O)=O	.	.	.	4	.
COc1ccc(-c2cc(C(=O)NNC(=S)NC(=O)c3c(-c4ccccc4)noc3C)[nH]n2)cc1	2	-29	-3	.	287*
CN(C)c1nc(-c2ccccn2)nnc1-c1ccccc1	3	-9	1	1	393*
CC(C)(C)n1nc(Cc2cccc3ccccc23)c2c(N)ncnc21	1	5	21	0	552*
COc1ccc(N/N=C(\C#N)C(=N)SCc2ccccc2)cc1	-2	-14	-7	.	209*
COc1ccc(NC(=O)/C(Cl)=C(/Cl)S(=O)(=O)Cc2ccc(C)cc2)cn1	-5	-21	0	1	343*
SMILES	FadD28 binding	PrP UTR inh	Yp Topo-I inh	BioA inh	PfHsp40 yeast
CC(=O)c1ccc(NC(=O)CN2CCN(CC(=O)Nc3ccc(C(C)=O)cc3)CC2)cc1	-1	1	-7	0	1
O=c1[nH]c(-c2ccccc2)nn1-c1ccc(Br)cc1Br	-2	-7	2	-1	35*
C[C@H](CO)N1C[C@H](C)[C@H](CN(C)Cc2ccccc2)Oc2ccc(NC(=O)Cn3cnnn3)cc2C1=O	.	.	.	1	.
O=C(Cn1nnc(-c2ccccc2Cl)n1)N/N=C/c1ccc2c(c1)OCO2	0	-9	25	2	60*
O=C1NC(=O)C(=Cc2ccccc2[N+](=O)[O-])S1	-2	-20	62*	4	1
O=C(NN1C(=O)/C(=C/C=C/c2ccco2)SC1=S)c1ccccc1O	58*	-24	-31	-1	25
Nc1ccc(-c2nc3ccc(N)cc3[nH]2)cc1	14*	-13	-39	.	-1
O=c1cnn([C@@H]2O[C@H](CO)[C@@H](O)[C@H]2O)c(=O)[nH]1	-2	34	-1	-1	61*
COc1cc2cc3c(N)c(C(=O)Nc4sc(C)c(C)c4C#N)sc3nc2cc1OC	11*	-6	3	0	0
CCCSc1nc2c(c(=O)n1-c1ccc(OCC)cc1)SCC2	1	-3	3	1	0
